Only some compounds are listed: those with a hit (about 9.3% of all), similar ones and a draw of the others.
NPC1 prom act: NPC1 promoter activation; Huh7 NPC1 promoter luciferase reporter, 24 h; Potency, µM (top dose mostly 9.22 µM), inactives show top-dose activation, usual class: activators; hit rate 2.4% among 320,000; AID 485313; further: % of control where 0% means no effect; nearly all actives have a fitted effect of over 60% in size
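Luminescence read-out of NPC1 promoter-driven luciferase in stably transfected Huh7 cells; compounds delivered in DMSO and left 24 h at 37C, 5% CO2, qHTS titration format.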
SMN2 splice enh: enhancers of SMN2 splice variant expression; Potency, µM (top dose mostly 46.1 µM), for inactives: top-dose activity change, positive = activation, hits mostly activators; HEK293 SMN2-luciferase splicing reporter, luminescence, 30-36 h; hit rate 2.8% among 210,000; further: % of control where 0% means no effect; nearly all actives have a fitted effect of over 55% in size
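HEK293 cells carry an SMN2 minigene-luciferase reporter in which exon 7 inclusion puts luciferase in frame. Cells were seeded at 2000 cells/well, attached for 10-12 hours, then exposed to compounds for 30-36 hours at 37C before ONE-Glo luminescence.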
ELG1 DNA repair: ELG1-dependent DNA repair inhibition. HEK293T ELG1-luciferase reporter, luminescence, 16 h; DNA damage induced by 5-fluorouridine. AID 504467. Potency, µM (highest dose often 46.1 µM), without a hit: at the top dose activity change, negative = inhibition, actives largely listed as inhibitors. hit rate 2.3% among 330,000; further: on the % scale 0 is the no-effect control and ±100 the full control effect; nearly all actives have a fitted effect of over 55% in size
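Quantitative HTS, concentration-response format. 2,000 cells/well co-treated with 5-fluorouridine and compound, 16 hr in 5% CO2 at 37 °C; ONE-Glo luminescence read after 30 min.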
FLuc modulator: counter-screen for miR-21 project: firefly luciferase inhibitors or activators | AID 588342 | hit rate 6.9% among 360,000 | Potency, µM (titrated, usually from 57.5 µM), for inactives: top-dose activity change, negative = inhibition, usual class: inhibitors | purified FLuc, Km substrates, luminescence inhibition;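 further: plate controls were vehicle for no effect and reference inhibitor for full effect; nearly all actives have a fitted effect of over 55% in size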
Target sequence (P08659 whole entry, looked up): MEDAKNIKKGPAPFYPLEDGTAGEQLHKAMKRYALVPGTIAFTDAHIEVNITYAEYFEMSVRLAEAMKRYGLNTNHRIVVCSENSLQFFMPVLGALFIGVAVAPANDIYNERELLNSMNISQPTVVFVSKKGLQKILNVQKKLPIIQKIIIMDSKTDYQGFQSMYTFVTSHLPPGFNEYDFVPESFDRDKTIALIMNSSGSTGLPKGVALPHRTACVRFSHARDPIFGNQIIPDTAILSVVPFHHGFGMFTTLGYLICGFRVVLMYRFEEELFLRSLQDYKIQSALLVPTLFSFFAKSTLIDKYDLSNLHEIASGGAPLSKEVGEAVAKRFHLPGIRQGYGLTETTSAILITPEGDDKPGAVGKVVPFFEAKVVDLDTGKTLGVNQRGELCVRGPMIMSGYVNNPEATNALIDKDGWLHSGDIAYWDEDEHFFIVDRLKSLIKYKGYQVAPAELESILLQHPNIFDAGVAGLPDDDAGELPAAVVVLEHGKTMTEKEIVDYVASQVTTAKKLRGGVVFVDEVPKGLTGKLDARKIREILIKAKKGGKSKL
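Biochemical qHTS of compounds, final roughly 60 µM downward over six points, against 10 nM purified firefly luciferase using Km concentrations of substrates (10 uM D-luciferin, 10 uM ATP) in Tris acetate pH 7.5 buffer; luminescence output.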
ELG1 genotoxic: induces genotoxicity in HEK293T cells with luciferase-tagged ELG1. HEK293T ELG1-luciferase reporter, luminescence, 16 h. Potency, µM (top dose mostly 46 µM), without a hit: top-dose activity change, positive = activation, most hits filed as activators. hit rate 1.3% among 330,000. AID 504466; further: % of control where 0% means no effect; nearly all actives have a fitted effect of over 60% in size
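After overnight (16 hr) compound treatment at 37 °C, ELG1-luciferase HEK293T cells were lysed with ONE-Glo; luminescence quantified 30 min later at room temperature.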
Rab9 prom act: activates the Rab9 promoter; Huh7 Rab9 promoter-luciferase reporter, luminescence, 24 h; Potency, µM (series often up to 9.22 µM), for the others: at the top dose activation, negative = inhibition, usual class: activators; hit rate 2.8% among 320,000; AID 485297; further: % of control where 0% means no effect; nearly all actives have a fitted effect of over 60% in size
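Using Huh7 cells stably transfected with Rab9 promoter–luciferase, compounds were incubated 24 h at 37 °C, 5% CO2; luciferase luminescence was read 10 min after reagent addition.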
* hit, by the source's call; ? = inconclusive; . = no result shown; [ ] = another dose, or the depositor's remark. The call rests on the fitted dose curve; in most records, active means well fitted curve in the direction sought with a large enough effect; inconclusive means small, poorly fitted or top-dose-only effect, or another doubt; inactive means no such curve, though single readings can be large; an effect the other way counts as inactive or inconclusive. Potency means the concentration at half of the fitted maximal effect.

SMILES	NPC1 prom act	SMN2 splice enh	ELG1 DNA repair	FLuc modulator	ELG1 genotoxic	Rab9 prom act
CCn1c(=O)c2sccc2n2c(CCC(=O)NCc3ccc(Cl)cc3)nnc12	.	-8.7%	.	-1.2%	.	.
Fc1ccc(CN2CCN(c3ncnc4scc(-c5ccc(F)cc5)c34)CC2)cc1	-4.4%	.	20.6µM*	0.1%	0.0%	-2.9%
CCn1c(CCCOc2ccc(Cl)cc2Cl)nnc1SCC(=O)Nc1cc(F)ccc1C	-5.1%	-8.1%	?	16.9µM*	-1.7%	11.2%
Cc1cc(C)nc(N(C#N)CC(=O)c2ccccc2)n1	1.2%	.	-1.9%	21.3µM*	-2.5%	-1.3%
O=C(Nc1ccc(F)cc1)N1CCc2ccccc2C1	3.98µM*	.	?	23.9µM*	?	?
COc1ccc(/C=C(/NC(=O)c2cccc([N+](=O)[O-])c2)C(=O)O)cc1OC	-1.7%	-8.7%	5.8%	-0.3%	3.8%	1.5%
CC1CCC(NC(=O)C(=O)Nc2ccc3c(c2)OCO3)CC1 (stereo not given)	2µM*	.	?	7.57µM*	4.11µM*	0.708µM*
COc1ccc(CCN2C(=O)c3[nH]nc(-c4ccccc4O)c3C2c2cccc(O)c2)cc1OC (stereo not given)	1.6%	8.5%	18.4µM*	-4.3%	-2.8%	-0.8%
Cc1ccc(N2C(=O)NC(NC(=O)c3ccc(Cl)cc3)(C(F)(F)F)C2=O)cc1 (stereo not given)	-0.3%	4.5%	-8.7%	0.9%	-3.5%	0.5%
O=C1c2ccccc2CCC12N=NCC2c1ccc(Br)cc1 (stereo not given)	-1.5%	-17.6%	9.6%	?	-7.7%	0.5%
CCOC(=O)Cc1csc(NC(=O)COc2ccc(N(C)S(=O)(=O)c3cccs3)cc2)n1	-3.0%	-26.6%	18.4µM*	0.3%	-15.3%	-6.0%
CCN(Cc1ccccc1)S(=O)(=O)c1cc(C(=O)NC2CCCCCC2)ccc1OC	-3.2%	-7.3%	?	1.1%	-3.2%	0.1%
O=C(CC1SC(N2CCCCC2)=NC1=O)Nc1ccc(C(=O)Nc2ccccc2)cc1 (stereo not given)	2.2%	.	?	?	6.2%	0.2%
O=C(Nc1ccc(-c2nc3ncccc3o2)cc1)c1ccc(Br)o1	8.5%	18.8%	20.0%	-7.8%	4.1%	26.7%
O=C(Nc1ccc2c(c1)ncn2-c1ccccc1)c1ccco1	?	12.6µM*	?	8.49µM*	?	?
O=S(=O)(Nc1cccc(-c2ccc(N3CCCC3)nn2)c1)c1cc(F)ccc1F	.	.	.	6.01µM*	.	.
Cc1sc2nc(CC(=O)N3CCCC3)[nH]c(=O)c2c1C	-3.8%	11.5%	7.6%	?	5.8%	2.6%
O=C(N/N=C/c1c[nH]c2ccc(Br)cc12)c1ccccn1	1.0%	8.8%	15.4%	?	2.0%	-0.3%
O=C(N/N=C/c1cccs1)c1n[nH]c2c1CCCC2	?	.	?	0.849µM*	?	0.1µM*
COc1ccc(C(=O)/C=C/c2cc(C(=O)O)cc3c2OCOC3)c(O)c1	-1.2%	.	?	1.69µM*	16.0%	-3.1%
CC(=O)Nc1ccc(Nc2nc(C)c([N+](=O)[O-])c(N(C)c3ccccc3)n2)cc1	-1.4%	.	20.6µM*	-14.8%	-12.6%	-19.4%
CCOc1ccc(CN2CCN(Cc3cc4ccccc4o3)CC2CCO)cc1 (stereo not given)	2.6%	.	?	-3.1%	-9.1%	-5.6%
CCCCOc1ccc(-c2cn3ccccc3n2)cc1[N+](=O)[O-]	?	6.31µM*	?	2.13µM*	?	2.82µM*
CN(CC(=O)Nc1cccc([N+](=O)[O-])c1)S(=O)(=O)c1ccccc1	-0.2%	-4.2%	0.1%	2.3%	-1.9%	-7.0%
CN(C(=O)Nc1ccc(Cl)c(Cl)c1)c1ccccc1C(=O)O	1.6%	5.6%	-6.0%	?	1.7%	-3.5%
SMILES	NPC1 prom act	SMN2 splice enh	ELG1 DNA repair	FLuc modulator	ELG1 genotoxic	Rab9 prom act
Cc1nnc(NC(=O)c2cccc(NC(=O)C(C)C)c2)s1	4.1%	5.9%	?	-15.8%	4.5%	5.1%
CC(C)CC(=O)Nc1ccc2oc(-c3cccnc3)nc2c1	?	?	?	13.5µM*	?	?
COc1ccccc1C(=O)NNC(=S)NC(=O)c1sc2ccccc2c1Cl	-7.6%	-1.3%[1.84 µM]	?	-12.8%	2.2%	-6.6%
O=C(c1cc(COc2ccc3c(c2)CCCC3)on1)N1CCCC1	2.82µM*	.	?	10.7µM*	18.3µM*	3.98µM*
CCO[C@@H]1OC(C(=O)NCc2ccccc2)=C[C@H](c2cn(C(C)=O)c3ccccc23)[C@H]1CCCO	-5.0%	.	6.3%	2.1%	5.2%	1.7%
CCOC(=O)C1=C(C)NC2=C(C1c1ccc([N+](=O)[O-])cc1)S(=O)(=O)c1ccccc12 (stereo not given)	-2.0%	-13.7%	10.3µM*	2.8%	-18.4%	0.2%
Cc1ccc(CNC(=O)c2ccc3c(=O)[nH]c4c(C(=O)NCC5CCCO5)sc(=S)n4c3c2)cc1 (stereo not given)	-2.1%	-5.2%	8.0%	19µM*	-10.1%	0.8%
O=C(CSc1nnc(NC(=O)c2cccc(F)c2)s1)NC1CCCC1	17.1%	.	?	6.01µM*	16.1%	18.4%
O=C(NCCCO)/C(=C\c1cn(-c2ccccc2)nc1-c1cccnc1)NC(=O)c1ccccc1	0.1%	-5.5%	?	2.1%	-3.0%	-4.7%
CNc1ccc(-c2nc(-c3ccncc3)no2)cc1[N+](=O)[O-]	.	.	.	-2.8%	.	.
COc1ccc(Nc2cc(C(=O)NCCCOC(C)C)c3ccccc3n2)c(OC)c1	0.6%	.	?	?	-7.7%	-3.5%
CCC(=O)Nc1ccc(Nc2nc(C)c([N+](=O)[O-])c(Nc3ccc(NC(=O)CC)cc3)n2)cc1	1.3%	5.5%	11.6µM*	5.3%	-0.2%	-2.2%
c1ccc(-c2noc(-c3ccc4c(c3)OCO4)n2)cc1	0.447µM*	5.01µM*	?	0.477µM*	0.411µM*	0.282µM*
COc1ccc(OC)c(S(=O)(=O)N2Cc3ccccc3CC2C(=O)Nc2ccc(C)cc2C)c1 (stereo not given)	.	5.7%	.	0.4%	.	.
CCN(c1ccccc1)S(=O)(=O)c1ccc(C(C(=O)OC)C(=O)OC)c([N+](=O)[O-])c1	-1.9%	4.4%	-6.2%	-0.1%	4.6%	-2.5%
O=C(CSc1ncccc1-c1nc2ccccc2[nH]1)N1CCN(c2ccccc2F)CC1	-11.1%	-19.3%	?	19µM*	-2.4%	20.7%
COc1ccc(/C=N/NC(=S)Nc2ccccc2)cc1COc1cccc(C)c1C	-6.5%	.	19.7%	-6.4%	10.2%	-10.5%

Screening data as filed in PubChem BioAssay.
